Experimental data taken from PubChem BioAssay (NCI).
The panel holds about 83,000 compounds, 20% with a hit somewhere; the sample as a whole holds those more often.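 Single-dose data. Exposure time 48 hours. Values below 10 considered active.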 Values without a mark were called inactive. The source made the active and inactive calls.

Columns and labels:
Experiment in all cases: NCI-60 one-dose screen, 48 h (100 = growth as untreated, 0 = no growth, -100 = all killed)
Details in all cases: 10 µM unless noted
DU-145 prostate = tested on: DU-145 prostate
K-562 leukemia = tested on: K-562 leukemia
MALME-3M melanoma = tested on: MALME-3M melanoma
MDA-MB-231 breast = tested on: MDA-MB-231 breast
SF-268 CNS = tested on: SF-268 CNS
SF-295 CNS = tested on: SF-295 CNS
SF-539 CNS = tested on: SF-539 CNS
UACC-257 melanoma = tested on: UACC-257 melanoma
M14 melanoma = tested on: M14 melanoma

Compound | growth (DU-145 prostate) | growth (K-562 leukemia) | growth (MALME-3M melanoma) | growth (MDA-MB-231 breast) | growth (SF-268 CNS) | growth (SF-295 CNS) | growth (SF-539 CNS) | growth (UACC-257 melanoma) | growth (M14 melanoma)
Nc1nc(N)nc(NCc2ccccc2)n1 | 112% | 89.3% | 108% | 108% | 100% | 100% | 100% | 110% | 107%
COc1ccccc1N1CCN(C(=O)c2ccc3nc(NC(=O)c4ccc(NCCc5ccccc5)c([N+](=O)[O-])c4)sc3c2)CC1 | 68.7% | 86% | 45.6% | 75.7% | 67.6% | 102% | 99.7% | 72.7% | 64.4%
Cn1c(COC(=O)NCCn2ccnc2)nc2c(N3CCOCC3)nc(-c3ccccc3)nc21 | -89.9% (active) | 4.31% (active) | -93.9% (active) | -90.6% (active) | -61.6% (active) | 18% | -99.6% (active) | -56.7% (active) | -72.5% (active)
O=C1Nc2ccccc2/C1=C\c1cccc(/C=C2/C(=O)Nc3ccccc32)n1 | -90.2% (active) | -24.1% (active) | -40.3% (active) | -52.3% (active) | -67.1% (active) | -81% (active) | -73.4% (active) | -65.8% (active) | -69.2% (active)
O=C(CN1CCOCC1)Nc1ccc2ncnc(Nc3ccc(Oc4cccc(C(F)(F)F)c4)c(Cl)c3)c2c1 | 40.8% | 35% | 73.4% | 60.1% | 59.6% | 63.5% | 78.8% | 83.3% | 64%
CC(C)(C)OC(=O)N1C/C(=C\c2ccoc2)C(=O)/C(=C/c2ccoc2)C1 | 109% | 29.3% | 92.6% | 109% | 89.5% | 103% | 106% | 95.9% | 94.2%
COc1ccc(Nn2c(SCC(=O)Nc3nc(-c4ccc(Cl)cc4)cs3)nc(C)c2C)cc1 | 79.6% | 26.9% | 99.1% | 79.7% | 66.1% | 43.9% | 79.1% | 48.9% | 62.5%
COc1cc(NCCCN(CC(C)C)CC(C)C)c2ncccc2c1 | 106% | 110% | 102% | 88.7% | 89.5% | 89.4% | 102% | 90.9% | 91.4%
COc1ccc(-c2ncc(-c3ccccc3)[nH]2)cc1OC | 131% | 93.9% | 260% | 107% | 103% | 88.6% | 100% | 10.5% | 119%
Fc1ccc2nc3c(cc2c1)CSc1nnc(-c2ccc[nH]c2=S)n1N3 | 114% | 106% | 112% | 94.4% | 98.7% | 105% | 95.7% | 105% | 99%
CCN1C(=O)N(CC)C2NC(SC)=NC21 (stereo unspecified) | 111% | 104% | 95% | 103% | 95.3% | 101% | 98.7% | 97.8% | 100%
CC(C)CN(C(=O)c1ccc(Cl)cc1)c1c(N)n(CC(C)C)c(=O)[nH]c1=O | 112% | 103% | 102% | 96.1% | 92.3% | 84.7% | 43.7% | 103% | 109%
Cc1cccc(Oc2ccc(Nc3ncnc4ccc(NC(=O)CNCCO)cc34)cc2Cl)c1 | 44.3% | 13.5% | 70.5% | 74.3% | 61.7% | 79.9% | 64.6% | 93.4% | 74.3%
O=C(N/N=C/c1cccnc1)c1ccccc1Nc1cccc(C(F)(F)F)c1 | 91.1% | 41.5% | 65% | 118% | 76.6% | 64.7% | 96.7% | 75.3% | 73%
CCn1cc(C2NC(=O)c3ccccc3N2)c2cccc(C)c21 (stereo unspecified) | 12.2% | 3.49% (active) | 48% | 15.3% | 43.2% | 3.52% (active) | -49.7% (active) | 66.7% | 8.05% (active)
COc1ccc(-c2nc3sccn3c2/C=C/C(=O)c2cc(OC)c(OC)c(OC)c2)cc1 | 75.7% | 44.2% | 53.3% | 52.8% | 67.4% | 54.6% | 53% | 69.1% | 63.6%
CCOC(=O)c1cnc2c(cnn2CC)c1NN=C(C)C | 100% | 62.9% | 99.7% | 91.6% | 92.4% | 96.1% | 94.8% | 113% | 106%
CN1CCN(c2c(F)cc(NC3=C(Cl)C(=O)c4ncccc4C3=O)cc2F)CC1 | 103% | 2.2% (active) | -6.37% (active) | 84.2% | 93.3% | 117% | 98.1% | 69.3% | 76.5%
CCc1nc(C)cn1C(=O)OCc1nc2nc(Cl)nc(N3CCOCC3)c2[nH]1 | -37.3% (active) | 1.14% (active) | -67.8% (active) | -42.9% (active) | -64% (active) | 79.5% | -74.8% (active) | -80.8% (active) | -56.8% (active)
COc1ccc(-c2c[nH]c(C(=O)O)c2-c2cc(OC)c3c(c2OC)OCO3)cc1 | 112% | 108% | 96.1% | 105% | 99.7% | 103% | 97.4% | 98.7% | 98.9%
O=C(Nc1ccc2ncnc(Nc3ccc(Oc4cccc(F)c4)c(Cl)c3)c2c1)c1ccc(CNCCO)cc1 | 7.74% (active) | -8.41% (active) | 2.04% (active) | -67.2% (active) | 56% | 19.6% | 33.9% | 99.1% | -45.9% (active)
COc1ccc(C(O)c2cc3c(N)c(C(=O)Nc4ccc(Cl)cc4)sc3nc2C)cc1 (stereo unspecified) | 6.92% (active) | 3.42% (active) | 21% | 41.8% | 42.8% | 14.5% | 20.7% | 56.4% | 7.86% (active)
c1ccc(Cn2nc3c(c2-c2ccccc2)-c2oncc2CC3)cc1 | 112% | 73.2% | 89% | 96.8% | 107% | 76.7% | 110% | 92.1% | 98.2%
Cc1c2c(cc[n+]1Cc1ccccc1)c1ccc(OCC3CCCCC3)cc1n2CC1CCCCC1 | -100% (active) | -45.9% (active) | -70.3% (active) | -92% (active) | -98.7% (active) | -92.8% (active) | -85.2% (active) | -92.4% (active) | -84.6% (active)
COc1ccc(-c2cnnc3c(-c4cccc(C(F)(F)F)c4)cnn23)cc1 | 57.8% | 86.3% | 24.1% | 72.9% | 30.1% | -5.8% (active) | 15.9% | 44% | 78.7%
COc1ccc(C(=O)c2cc3c(N)c(C(=O)Nc4cccc5ccccc45)sc3nc2C)cc1 | 9.48% (active) | 7.36% (active) | 55% | 15.7% | 29.1% | 19.7% | -9.85% (active) | 55.8% | 11.6%
COc1ccc(/C=C2\COc3ccc(-c4ccccc4)cc3C2=O)cc1O | -2.34% (active) | 2.96% (active) | 74.7% | 41.6% | 13.3% | 24.2% | -0.576% (active) | 48.3% | 22.9%
CCOC(=O)c1c(O)cc(-c2ccccc2)cc1-c1sc(N(C)Cc2ccccc2)nc1Cl | 108% | 93.4% | 100% | 103% | 95.8% | 99.6% | 97% | 96.1% | -85% (active)
CCOC(=O)C1CC(=O)c2cc(OC)c(OC)cc2C1 (stereo unspecified) | 111% | 88% | 132% | 110% | 102% | 98.1% | 100% | 87.7% | 87.8%
